Source: ChEMBL document CHEMBL2218924, “A broad activity screen in support of a chemogenomic map for kinase signalling research and drug discovery” (Biochem J, 2013)

How the values were obtained:
[1] = target: T1, cGMP-dependent protein kinase 1 (Homo sapiens) (UniProt Q13976); settings: at 10 µM
T1 sequence (whole entry): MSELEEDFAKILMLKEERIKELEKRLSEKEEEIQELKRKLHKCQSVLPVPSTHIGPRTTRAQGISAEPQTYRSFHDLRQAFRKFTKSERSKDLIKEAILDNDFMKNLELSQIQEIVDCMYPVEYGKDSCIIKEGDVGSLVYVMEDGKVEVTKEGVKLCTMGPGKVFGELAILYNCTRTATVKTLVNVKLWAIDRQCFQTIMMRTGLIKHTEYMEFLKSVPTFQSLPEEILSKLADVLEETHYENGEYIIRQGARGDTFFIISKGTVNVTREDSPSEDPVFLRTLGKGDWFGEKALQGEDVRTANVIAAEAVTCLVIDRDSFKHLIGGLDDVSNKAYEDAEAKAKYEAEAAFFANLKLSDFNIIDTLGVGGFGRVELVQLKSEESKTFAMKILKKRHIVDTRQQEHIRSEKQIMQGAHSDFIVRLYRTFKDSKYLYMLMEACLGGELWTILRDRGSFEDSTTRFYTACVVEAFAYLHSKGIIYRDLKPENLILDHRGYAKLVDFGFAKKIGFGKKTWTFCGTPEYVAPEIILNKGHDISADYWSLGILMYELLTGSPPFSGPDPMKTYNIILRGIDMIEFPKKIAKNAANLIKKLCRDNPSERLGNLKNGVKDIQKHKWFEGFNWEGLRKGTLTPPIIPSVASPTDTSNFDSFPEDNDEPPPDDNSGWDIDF

[2] = target: T1, cGMP-dependent protein kinase 1 (Homo sapiens); settings: at 1 µM
[3] = target: T1, cGMP-dependent protein kinase 1 (Homo sapiens); settings: at 10 µM; remark: listed apart in the source
[4] = target: Serine/threonine-protein kinase N2 (Homo sapiens) (UniProt Q16513); settings: at 1 µM
Serine/threonine-protein kinase N2 (Homo sapiens), sequence (Q16513 whole entry, looked up): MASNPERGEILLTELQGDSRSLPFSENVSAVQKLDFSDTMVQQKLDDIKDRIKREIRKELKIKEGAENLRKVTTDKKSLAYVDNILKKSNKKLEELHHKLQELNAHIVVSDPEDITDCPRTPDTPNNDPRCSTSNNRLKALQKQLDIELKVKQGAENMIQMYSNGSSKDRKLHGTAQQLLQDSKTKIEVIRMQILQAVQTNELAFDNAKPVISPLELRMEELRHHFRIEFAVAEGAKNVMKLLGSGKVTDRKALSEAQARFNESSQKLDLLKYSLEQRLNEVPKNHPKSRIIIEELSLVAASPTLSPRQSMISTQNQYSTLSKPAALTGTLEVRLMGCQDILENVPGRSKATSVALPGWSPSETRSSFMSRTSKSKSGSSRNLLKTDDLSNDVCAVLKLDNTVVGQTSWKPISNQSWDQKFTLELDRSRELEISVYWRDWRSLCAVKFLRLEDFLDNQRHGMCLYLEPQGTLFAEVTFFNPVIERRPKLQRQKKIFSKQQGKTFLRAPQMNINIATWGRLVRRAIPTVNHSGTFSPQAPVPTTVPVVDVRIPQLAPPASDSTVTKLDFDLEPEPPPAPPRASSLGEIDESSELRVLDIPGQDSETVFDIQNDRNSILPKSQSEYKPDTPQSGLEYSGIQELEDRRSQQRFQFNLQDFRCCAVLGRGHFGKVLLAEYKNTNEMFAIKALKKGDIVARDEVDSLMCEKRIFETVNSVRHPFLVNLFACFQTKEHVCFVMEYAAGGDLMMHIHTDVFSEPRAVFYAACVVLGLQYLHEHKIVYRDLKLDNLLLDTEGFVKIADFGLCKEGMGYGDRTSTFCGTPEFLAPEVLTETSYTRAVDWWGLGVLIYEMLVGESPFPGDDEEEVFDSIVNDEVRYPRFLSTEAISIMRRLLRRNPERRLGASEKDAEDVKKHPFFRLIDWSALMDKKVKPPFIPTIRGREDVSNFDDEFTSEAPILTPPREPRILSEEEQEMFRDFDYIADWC

[5] = target: Serine/threonine-protein kinase N2 (Homo sapiens) (UniProt Q16513); settings: at 10 µM
[6] = target: Tyrosine-protein kinase FRK (Homo sapiens) (UniProt P42685); settings: at 1 µM
Tyrosine-protein kinase FRK (Homo sapiens), sequence (P42685 whole entry, canonical isoform): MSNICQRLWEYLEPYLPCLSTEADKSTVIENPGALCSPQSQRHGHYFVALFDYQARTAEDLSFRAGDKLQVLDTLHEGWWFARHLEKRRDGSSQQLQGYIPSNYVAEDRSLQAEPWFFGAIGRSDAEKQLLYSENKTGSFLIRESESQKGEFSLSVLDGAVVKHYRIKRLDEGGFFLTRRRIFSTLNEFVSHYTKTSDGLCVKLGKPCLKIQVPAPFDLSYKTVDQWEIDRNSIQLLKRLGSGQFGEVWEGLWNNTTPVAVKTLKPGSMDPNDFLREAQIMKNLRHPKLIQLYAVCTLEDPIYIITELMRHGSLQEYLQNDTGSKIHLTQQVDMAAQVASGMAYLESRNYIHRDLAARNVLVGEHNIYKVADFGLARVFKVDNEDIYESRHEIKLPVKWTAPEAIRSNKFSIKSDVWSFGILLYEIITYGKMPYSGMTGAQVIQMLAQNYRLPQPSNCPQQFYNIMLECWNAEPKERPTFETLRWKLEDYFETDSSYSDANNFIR

[7] = target: Serine/threonine-protein kinase pim-1 (Homo sapiens) (UniProt P11309); settings: at 1 µM
Serine/threonine-protein kinase pim-1 (Homo sapiens), sequence (P11309 whole entry, looked up): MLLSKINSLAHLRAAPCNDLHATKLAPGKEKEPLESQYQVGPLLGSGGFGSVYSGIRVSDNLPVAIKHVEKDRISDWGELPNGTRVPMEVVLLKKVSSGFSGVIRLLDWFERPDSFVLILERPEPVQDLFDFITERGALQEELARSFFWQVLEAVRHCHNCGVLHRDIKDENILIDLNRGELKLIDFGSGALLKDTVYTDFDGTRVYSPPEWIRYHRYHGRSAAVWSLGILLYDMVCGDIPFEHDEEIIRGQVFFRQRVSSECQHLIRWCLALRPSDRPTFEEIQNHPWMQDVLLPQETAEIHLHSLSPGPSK

[8] = target: Serine/threonine-protein kinase pim-1 (Homo sapiens) (UniProt P11309); settings: at 10 µM
[9] = target: Serine/threonine-protein kinase pim-2 (Homo sapiens) (UniProt Q9P1W9); settings: at 1 µM
Serine/threonine-protein kinase pim-2 (Homo sapiens), sequence (Q9P1W9 whole entry, looked up): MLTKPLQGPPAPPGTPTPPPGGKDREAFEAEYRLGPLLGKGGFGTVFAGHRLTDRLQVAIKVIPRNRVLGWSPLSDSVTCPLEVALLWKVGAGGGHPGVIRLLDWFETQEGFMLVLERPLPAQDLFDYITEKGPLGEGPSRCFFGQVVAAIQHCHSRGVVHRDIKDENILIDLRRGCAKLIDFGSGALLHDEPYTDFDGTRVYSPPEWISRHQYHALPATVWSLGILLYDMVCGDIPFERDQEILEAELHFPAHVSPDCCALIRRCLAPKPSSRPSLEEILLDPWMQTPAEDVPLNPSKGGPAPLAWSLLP

[10] = target: Serine/threonine-protein kinase pim-2 (Homo sapiens) (UniProt Q9P1W9); settings: at 10 µM
[11] = target: Serine/threonine-protein kinase pim-3 (Homo sapiens) (UniProt Q86V86); settings: at 1 µM
[12] = target: Serine/threonine-protein kinase pim-3 (Homo sapiens) (UniProt Q86V86); settings: at 10 µM
[13] = target: T1, cGMP-dependent protein kinase 1 (Homo sapiens); settings: at 1 µM; remark: listed apart in the source
[14] = target: T2, MAP kinase-activated protein kinase 5 (Homo sapiens) (UniProt Q8IW41); settings: at 1 µM
T2 sequence (whole entry): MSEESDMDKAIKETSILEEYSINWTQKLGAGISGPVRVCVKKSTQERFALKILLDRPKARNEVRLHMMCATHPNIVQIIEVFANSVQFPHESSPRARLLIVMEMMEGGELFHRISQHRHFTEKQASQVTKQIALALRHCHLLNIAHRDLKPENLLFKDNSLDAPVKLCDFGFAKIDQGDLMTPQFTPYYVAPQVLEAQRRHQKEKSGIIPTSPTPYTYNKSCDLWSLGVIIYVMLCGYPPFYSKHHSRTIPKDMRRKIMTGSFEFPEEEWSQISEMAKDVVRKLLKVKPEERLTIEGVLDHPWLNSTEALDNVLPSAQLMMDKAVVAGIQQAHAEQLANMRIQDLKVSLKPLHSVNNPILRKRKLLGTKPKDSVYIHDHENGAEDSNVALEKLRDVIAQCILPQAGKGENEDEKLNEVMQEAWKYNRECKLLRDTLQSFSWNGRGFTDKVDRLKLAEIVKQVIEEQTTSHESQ

[15] = target: T2, MAP kinase-activated protein kinase 5 (Homo sapiens); settings: at 10 µM
[16] = target: Tyrosine-protein kinase FRK (Homo sapiens) (UniProt P42685); settings: at 10 µM
[17] = target: T3, Phosphorylase b kinase gamma catalytic chain, liver/testis isoform (Homo sapiens) (UniProt P15735); settings: at 1 µM
T3 sequence (whole entry): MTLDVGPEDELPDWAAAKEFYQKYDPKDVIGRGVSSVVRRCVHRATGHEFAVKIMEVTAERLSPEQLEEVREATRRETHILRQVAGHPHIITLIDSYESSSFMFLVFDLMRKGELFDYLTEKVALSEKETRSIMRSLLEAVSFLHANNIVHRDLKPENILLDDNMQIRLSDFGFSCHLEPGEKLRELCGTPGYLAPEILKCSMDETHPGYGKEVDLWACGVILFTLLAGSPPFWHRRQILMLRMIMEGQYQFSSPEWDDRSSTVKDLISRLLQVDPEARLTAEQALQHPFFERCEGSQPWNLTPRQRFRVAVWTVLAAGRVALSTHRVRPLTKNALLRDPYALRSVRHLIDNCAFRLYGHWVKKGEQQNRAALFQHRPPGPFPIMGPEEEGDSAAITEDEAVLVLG

[18] = target: T3, Phosphorylase b kinase gamma catalytic chain, liver/testis isoform (Homo sapiens); settings: at 10 µM
[19] = target: Serine/threonine-protein kinase PLK1 (Homo sapiens) (UniProt P53350); settings: at 1 µM
Serine/threonine-protein kinase PLK1 (Homo sapiens), sequence (P53350 whole entry): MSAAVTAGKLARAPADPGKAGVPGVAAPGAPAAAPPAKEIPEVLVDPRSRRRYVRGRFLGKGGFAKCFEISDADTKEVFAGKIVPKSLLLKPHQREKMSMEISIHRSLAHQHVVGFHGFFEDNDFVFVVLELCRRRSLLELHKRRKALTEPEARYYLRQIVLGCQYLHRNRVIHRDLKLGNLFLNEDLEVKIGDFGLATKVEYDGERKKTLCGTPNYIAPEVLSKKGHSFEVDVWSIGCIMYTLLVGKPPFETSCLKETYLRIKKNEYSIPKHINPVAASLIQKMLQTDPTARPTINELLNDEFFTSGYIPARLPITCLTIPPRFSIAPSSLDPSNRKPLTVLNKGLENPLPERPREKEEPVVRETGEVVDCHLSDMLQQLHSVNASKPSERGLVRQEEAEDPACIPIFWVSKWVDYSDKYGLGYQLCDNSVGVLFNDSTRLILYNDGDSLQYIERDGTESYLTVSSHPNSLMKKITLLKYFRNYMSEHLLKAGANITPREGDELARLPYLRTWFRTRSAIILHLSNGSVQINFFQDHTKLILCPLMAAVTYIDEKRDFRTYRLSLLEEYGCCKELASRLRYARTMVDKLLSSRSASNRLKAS

[20] = target: Serine/threonine-protein kinase PLK1 (Homo sapiens) (UniProt P53350); settings: at 10 µM

| Structure (SMILES) | residual activity [1] [%] | residual activity [2] [%] | residual activity [3] [%] | residual activity [4] [%] | residual activity [5] [%] | residual activity [6] [%] | residual activity [7] [%] | residual activity [8] [%] | residual activity [9] [%] | residual activity [10] [%] | residual activity [11] [%] | residual activity [12] [%] | residual activity [13] [%] | residual activity [14] [%] | residual activity [15] [%] | residual activity [16] [%] | residual activity [17] [%] | residual activity [18] [%] | residual activity [19] [%] | residual activity [20] [%] |
| --- | --- | --- | --- | --- | --- | --- | --- | --- | --- | --- | --- | --- | --- | --- | --- | --- | --- | --- | --- | --- |
| COc1ccc2c(c1)c(C1=C(c3c[nH]c4ccccc34)C(=O)NC1=O)cn2CCCN(C)C | 28 | 64 | 22 | 68 | 25 | 97 | 11 | 1 | 36 | 9 | 57 | 17 | – | – | – | – | – | – | – | – |
| O=C(Nc1nc2ccccc2n1CCN1CCOCC1)c1cccc([N+](=O)[O-])c1 | 101 | 83 | 88 | 78 | 115 | – | – | – | 100 | 78 | – | – | 100 | – | – | – | – | – | – | – |
| COc1cc2nccc(Oc3ccc(NC(=O)Nc4cc(C)on4)c(Cl)c3)c2cc1OC | 97 | 105 | – | 97 | 108 | 2 | – | – | – | 103 | 107 | 105 | 101 | 99 | 70 | -3 | – | – | – | – |
| O=c1cc(N2CCNCC2)oc2c(-c3ccccc3)cccc12 | – | 84 | 81 | 105 | 101 | – | 84 | 54 | 100 | – | 88 | 76 | – | 93 | 99 | 104 | 84 | 92 | 82 | 55 |
| COc1cc2nccc(Oc3ccc(NC(=S)NC(=O)c4ccccc4C)cc3)c2cc1OC | 97 | 69 | 66 | 90 | 88 | 6 | 102 | 99 | 97 | – | 89 | 87 | 97 | 70 | 79 | 1 | 61 | 45 | 83 | 65 |
| CN(C)S(=O)(=O)c1ccc2c(c1)/C(=C/c1cc3c([nH]1)CCCC3)C(=O)N2 | – | 89 | 80 | 95 | 82 | 54 | – | 86 | 123 | 121 | 93 | 94 | 99 | – | – | 48 | 48 | 46 | 96 | 95 |
| O=C1C(Cl)=C(N2C(=O)CCC2=O)C(=O)c2ccccc21 | 96 | 101 | 88 | 86 | 79 | 88 | 84 | 82 | 131 | 99 | 84 | 84 | 95 | – | 98 | 96 | – | – | 74 | 85 |
| CC(C)(C)c1nc2c3ccc(F)cc3c3c(=O)[nH]ccc3c2[nH]1 | 45 | 30 | 19 | 29 | 39 | 74 | – | – | – | – | – | – | 45 | 47 | 45 | 60 | 41 | 24 | – | – |
| O=c1cc(N2CCOCC2)oc2c1ccc1ccccc12 | – | 91 | 99 | 101 | 98 | – | 55 | 13 | 87 | 45 | 92 | 55 | – | 28 | 42 | 90 | 90 | 89 | 56 | 11 |
| O=C(CCCc1ccc(-c2ccccc2F)cc1)Nc1ccc(O)cc1 | 100 | 97 | 72 | 100 | 79 | 97 | 100 | 97 | – | 139 | 96 | 97 | 98 | – | 64 | 112 | 109 | 112 | 93 | 103 |
| COc1ccc(-c2cnc3c(-c4ccsc4)cnn3c2)cc1 | 90 | 99 | 99 | 95 | 130 | – | 76 | 70 | – | – | – | – | 88 | 93 | 84 | – | – | – | 95 | 71 |
| CCCCc1c(-c2ccc(OC)cc2)[nH]c2nccnc12 | 116 | 107 | – | 88 | 76 | 60 | 109 | 88 | 112 | 104 | 104 | 113 | – | 73 | 108 | 51 | 113 | 109 | 81 | – |
| c1ccc(-c2cnc(Nc3ccc(OCCN4CCCC4)cc3)s2)cc1 | 136 | 70 | 77 | 102 | 100 | 72 | 113 | 104 | 111 | 105 | – | – | 122 | 120 | 111 | 16 | – | 54 | – | – |
| Nc1n[nH]c2nc3ccccc3nc12 | 88 | – | 59 | – | 74 | 98 | 124 | 87 | 130 | 93 | 95 | 86 | – | 95 | – | 92 | – | – | 91 | 78 |
| CC(C)(C)n1nc(Cc2cccc3ccccc23)c2c(N)ncnc21 | 97 | 86 | 95 | – | – | 26 | 77 | 106 | 114 | – | 96 | 95 | 109 | 75 | 33 | 0 | 98 | 109 | 99 | 75 |
| Cc1cc(C)c(/C=C2\C(=O)Nc3ccccc32)[nH]1 | 103 | – | 78 | – | – | – | – | – | – | – | 100 | 101 | 104 | 78 | – | – | – | – | – | 76 |
| O=C1NC(=O)c2c1c1c3ccccc3[nH]c1n1cncc21 | 89 | 99 | 70 | 69 | 61 | 87 | 6 | 2 | 5 | 0 | 14 | 17 | 82 | 97 | 71 | 63 | 95 | 70 | 62 | 60 |
| O=C(O)/C=C/c1cc(Br)c(Br)c(Br)c1Br | 65 | 82 | 32 | – | 38 | 102 | 49 | 6 | 28 | 1 | 78 | 39 | 94 | 83 | 28 | 86 | 109 | 63 | 73 | 22 |
| O=C1NC(=O)C(c2c[nH]c3ccccc23)=C1c1c[nH]c2ccccc12 | 43 | 83 | 28 | 81 | 37 | 80 | 12 | 0 | 23 | 8 | – | 73 | – | 98 | 48 | 41 | – | – | – | – |
| O=S(=O)(NCCNC/C=C/c1ccc(Br)cc1)c1cccc2cnccc12 | 4 | 4 | 4 | 26 | 4 | – | – | – | 139 | 132 | – | – | 4 | – | – | – | – | – | – | – |
| O=C1Nc2ccc(Cl)cc2/C1=C/c1cc(Cl)c(O)c(Cl)c1 | 79 | 79 | 44 | 99 | 94 | 56 | 24 | 5 | 17 | 3 | 77 | 30 | 84 | 95 | 17 | 5 | 94 | 83 | 83 | 62 |
| CSc1nc(-c2ccc(F)cc2)c(-c2ccnc(NC(C)c3ccccc3)c2)[nH]1 (centres undefined) | 86 | – | 84 | – | 94 | 90 | 85 | 53 | – | – | – | – | 85 | – | – | 94 | – | – | – | – |
| Oc1cccc(-c2nc(N3CCOCC3)c3oc4ncccc4c3n2)c1 | – | – | 90 | – | – | – | 88 | 86 | – | – | 98 | 98 | 120 | 98 | – | – | – | – | – | – |
| CC(C)c1nn(-c2c(Cl)cccc2Cl)c2nc(Cc3ccc(OCCO)cc3)[nH]c(=O)c12 | 102 | 91 | 48 | 89 | 91 | 72 | 104 | 82 | 131 | 103 | 93 | 92 | 103 | – | 73 | 35 | – | 93 | 83 | 81 |
| Nc1ncnc2c1c(-c1ccc(Oc3ccccc3)cc1)cn2C1CCCC1 | 96 | 82 | 72 | 87 | 100 | 2 | 103 | 88 | 106 | – | 88 | 88 | 102 | 90 | 46 | 2 | 97 | 95 | 83 | 50 |
| O=S(=O)(c1cccc2cnccc12)N1CCCNCC1 | 17 | 68 | 15 | 56 | 10 | – | – | – | 138 | – | – | – | 57 | – | – | – | – | – | – | – |
